Many of the other results were omitted from the sample, so hits are more common in it than they were.
Pf Dd2 inh: qHTS Primary assay for Inhibitors of Plasmodium falciparum Dd2 growth in vitro. 120,000 tested, 4.3% active. Potency, µM (top dose mostly 28.9 µM), usual class: inhibitors. P. falciparum Dd2 growth, SYBR Green, 72 h. AID 1347417, 2020; active = well fitted inhibition curve with a large enough effect; note: nearly all actives have a fitted effect of over 65% in size
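Infected erythrocytes (Dd2, 0.3% parasitemia, 2.5% hematocrit final) are added to compound in RPMI-1640/Albumax II medium, grown 72 h at 37C in low oxygen, then lysed with saponin/Triton-X containing SYBR Green and read by fluorescence.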
Each line names hits and unclear results; the compound was inactive in the other large screens.

C[C@]1(CO)[C@H]2Cc3sc(-c4ccsc4)nc3[C@@H](CC(=O)NCc3ccco3)[C@]2(C)CC[C@H]1O	none
COCc1nc(C2CCCN(C(=O)c3ccoc3)C2)no1 (stereo not given)	none
Fc1ccc(CCNc2nccc(-c3cccnc3)n2)cc1	none
COCCNC(=O)C[C@@H]1O[C@H](CNCc2cccc(Cl)c2)[C@@H](O)[C@H]1O	none
O=C(NCCc1ccccc1)N(C1CCOCC1)C1CCN(Cc2cccnc2)CC1	none
COc1cccc(C(=O)NCCC2CCN(C(=O)Nc3cccc(C)c3)CC2)c1	none
CC(C)c1ccc(CC(=O)N2CCCc3ncc(C(=O)Nc4ccccn4)cc32)cc1	Pf Dd2 inh 7.94µM
COC1CN(c2cccc(F)c2)C12CCN(C(=O)NC1CCCCC1)CC2 (stereo not given)	Pf Dd2 inh 6.31µM
CCn1ccc(C(=O)Nc2ccc3ncnc(N4CCCC4)c3c2)n1	none
Cc1noc2c(NC3CCN(C)CC3)cc(-c3ccc(F)cc3)nc12	none
Cc1ccc(F)cc1S(=O)(=O)N1CCC(n2cnnc2C(C)C)CC1	none
O=C(NC1CCCCC1)[C@@H]1C[C@@H](O)CN1C1CCN(C(=O)c2ccco2)CC1	none
O=C(c1cccc(-n2cnnc2)c1)N1CCOC(c2ccc(F)cc2)C1 (stereo not given)	none
Cc1ccccc1OCC1CN(Cc2c[nH]c3ccccc23)C(=O)c2c(ccnc2-c2ccc(OCC(=O)O)cc2)O1 (stereo not given)	none
CNC(=O)C(C)N(C)C(=O)c1coc(CN2CCN(c3ccccc3F)CC2)n1 (stereo not given)	none
COCCNc1ccc(-c2nc(-c3ccco3)no2)cc1[N+](=O)[O-]	none
CC(=O)N1CC2(CCCCN2C2COC2)Cc2ccccc21 (stereo not given)	none
COC(=O)CNC(=O)c1cc(-c2ccc(Cl)nc2)nc2c1cnn2C	none
O=C(CCC[C@@H]1[C@H]2CCCN3CCC[C@@H](CN1C(=O)c1ccccc1)[C@@H]23)NCCN1CCCCC1	none
Cc1nnc([C@@H]2CC(F)(F)CN2C(=O)c2ccco2)o1	none
COc1ccc(CN2Cc3cc(NC(=O)c4ccc(F)cc4)ccc3OC(C)C2=O)c(OC)c1 (stereo not given)	none
c1csc(-c2nc3nccc(-c4ccncc4)n3n2)c1	none
Cc1cc(C(=O)N2CCc3c(nc(-c4ccc(F)cc4)[nH]c3=O)C2)nn1C	none
Cc1ccc(CNC(=O)Cn2ccn3nc4c(c3c2=O)CCCC4)cc1	none
O=C(O)C1CCc2nnc(C3CCCN(C(=O)c4cccc(Cl)c4)C3)n21 (stereo not given)	none
CCc1ccc(NC(=O)CC(c2cc(OC)c(OC)c(OC)c2)N2Cc3ccccc3C2=O)cc1 (stereo not given)	none
CC1=C[C@@H](CNS(C)(=O)=O)[C@H](C(C)C)C[C@H]1Cc1nnc(-c2cncn2C)o1	none
CCOC(=O)c1c(C)oc2nc(C)nc(NCc3ccc(Cl)cc3)c12	none
COc1ccc(CN2CCC(N3CCNC3=O)CC2)cc1	none
Cn1ccnc1CN1CCN(CC2(O)CCNC2)CC1 (stereo not given)	none
CN(C)c1cc(N2CCCC(NC(=O)c3ccccn3)C2)ncn1 (stereo not given)	none
COC(=O)c1ccc(NC(=O)c2c(NCc3ccc(C)o3)sc3c2CCCC3)cc1	Pf Dd2 inh 10µM
C#CC(C)(C)NS(=O)(=O)c1cc(-c2nnc(Nc3ccc(C)cc3)c3ccccc23)ccc1C	Pf Dd2 inh 5.01µM
COc1ccccc1Oc1c(CCC(=O)NCC2CCCO2)c(C)nn1-c1ccc(F)cc1 (stereo not given)	none
O=C1CC(c2ccccc2)N(S(=O)(=O)c2cccs2)CCCCCN1 (stereo not given)	none
Cc1ccc(NC(=O)Cn2c(N3CCN(c4ccccc4)CC3)nc(C)cc2=O)c(Cl)c1	none
COc1ccc(NC(=O)c2nnn(Cc3ccccc3C)c2N)c(OC)c1	Pf Dd2 inh 1.1µM
Cn1c([C@H]2CCN(Cc3ccc(Cl)cc3)C2)nc2ccccc21	none
COc1ccc(-c2nc(Cn3c(-c4ccc(F)cc4)nc(C)c(CCO)c3=O)c(C)o2)cc1	none
CCc1ccc(N(CC)C(=O)c2sc3nc4n(c(=O)c3c2C)CCCC4)cc1	Pf Dd2 inh 11µM
CC1=NS(=O)(=O)N(C)C=C1C(=O)OCc1nc(Cc2ccccc2C)no1	none
Cc1ccc(-n2nc(C)c3c(C)c(CCC(=O)NCc4ccccc4Cl)c(C)nc32)cc1	Pf Dd2 inh 5.6µM
COCC(=O)N[C@@H]1CN(C(=O)c2ccnn2C)CC[C@@H]1c1nc(C)no1	none
Cc1cccc(O[C@H]2COCCN(c3nc4ccccc4o3)C2)n1	none
Cc1ccc(Cn2nnc3c(=O)[nH]c(C4CCN(C(=O)Cc5ccccc5F)CC4)nc32)cc1	none
Cc1noc(C)c1CCCNC(=O)c1ccc(N2CCN(CC3CC3)CC2)nc1	none
Cc1ccc(OCCSc2nnc(-c3cccs3)o2)cc1Cl	none
Cc1ccc(-c2noc([C@@H]3Cc4nc[nH]c4CN3Cc3cccs3)n2)cc1	none
Cc1ccc(OC2(C(=O)N[C@H]3CCc4ccccc43)CCNCC2)cc1	Pf Dd2 inh 7.9µM
O=C(c1cccnc1)N1CCC(c2nc(C3CCOCC3)no2)C1 (stereo not given)	none
c1ccc(Oc2ccccc2-c2cc3c(cn2)CN(Cc2ccncc2)CCN3)cc1	Pf Dd2 inh 8.9µM
O=C(NCc1ccccc1-n1cccn1)C1NCCc2[nH]cnc21 (stereo not given)	none
O=C1COc2cc(C(=O)NC3CC(c4nnc(CO)n4C4CC4)C3)ccc2N1 (stereo not given)	Pf Dd2 inh 6.31µM
CCOc1ccc2c(n1)CCN(C(=O)c1ccc(OC)c(OC)c1)C2	none
COc1cccc(C(=O)N2CC(F)(F)C[C@H]2c2nc(C)no2)c1OC	none
COc1cccc(NC(=O)CSc2nc3c([nH]c4ccccc43)c(=O)n2-c2ccccc2)c1	Pf Dd2 inh 5.6µM
CN1CC(=O)N(c2ccccc2)Cc2c(NCCc3ccc(Cl)cc3)ncnc21	none
COc1ccc(-c2nc(C(C)C)nc3c2CCN(C(=O)C2CC2)CC3)cc1	none
COc1ccc(-c2nc(-c3nnn4c3COC(c3ccc(C)cc3)C4)no2)cc1OC (stereo not given)	none
CCOC(=O)c1cc(S(=O)(=O)N2CCN(c3cccc(OC)c3)CC2)[nH]n1	none
CC1=C[C@@H](CN(C)CCN(C)C)[C@H](C(C)C)C[C@H]1Cc1nnc(-c2ccccc2)o1	Pf Dd2 inh 3.55µM
COCCN1CCC(N2CCN(S(=O)(=O)Cc3ccccc3Cl)CC2)C1=O (stereo not given)	none
COCCN1C(=O)c2ccccc2C(C(=O)Nc2nc(C)c(C)s2)C12CCCCC2 (stereo not given)	Pf Dd2 inh 3.5µM
O=C1CO[C@H]2CN(Cc3ccc4c(c3)OCO4)C[C@H]2N1c1ccccc1	none
COC(=O)C1=C(C)N=C2SC=C(CC(=O)NCC3CCCO3)N2C1c1ccccc1C (stereo not given)	none
COc1cccc(-c2ccc(CN3C4CCC3CN(C(=O)Nc3ccccc3F)C4)cc2)c1	none
Cc1ccccc1CN1CC[C@H](c2nnc(-c3cncn3C)o2)C1	none
COC1CN(c2cccc(F)c2)C12CCN(C(=O)C1CCCCC1)CC2 (stereo not given)	Pf Dd2 inh 10µM
COc1ccc(C(=O)N2CC(=O)Nc3ccc(Br)cc3C2c2ccc(F)cc2)cc1OC (stereo not given)	none
